Sampled rows, rich in hits. Any-hit rate of the full collection: about 6.3%.
Spn MK inh: inhibitors of Streptococcus pneumoniae mevalonate kinase. purified MK, PK/LDH-coupled NADH absorbance 340 nm. inhibition, % at 10 µM. 65,000 tested, 0.48% active. AID 555;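 active means ranked among the strongest by inhibition in the single 10 µM screen, a fixed top-ranked set picked for dose follow-up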
Autofluor 339: intrinsic fluorescence of library compounds, ex339/em460 – biochemical, MLSMR library, data from DPM-DC assay, artefact control, profiling panel; compound autofluorescence, ex339/em460 nm, NADH buffer; hits give high values; 1 = no-compound wells, NADH background; fluorescence fold increase at 10 µM; 65,000 tested, 5.5% active;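 active means at 10 µM, mean starting fluorescence two-fold or more over control wells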;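 further: signal is the first read of a kinetic run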
A340 absorber: absorbance at 340 nm | compound absorbance at 340 nm, fold over control | fold change at 10 µM | 65,000 tested, under 10 active | AID 708;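 active means at 10 µM dose, initial 340 nm absorbance at least 2 fold that of control wells; inactive means change under 2 fold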;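 further: initial absorbance extrapolated from kinetic A340 decline of NADH oxidation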
NADH enzymes: blocks coupling enzymes of NAD/NADH assays. coupled PK/LDH NADH assays, four targets. IC50, µM (doses to about 10 µM), without a hit: top-dose inhibition. 65,000 tested, 0.02% active;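 active means single-dose screening hits from any of four coupled enzyme assays that gave an IC50 when retested across doses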;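 further: the DPM-DC format reads NADH fluorescence rather than 340 nm absorbance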
PMK inhibit: inhibitors of Streptococcus pneumoniae phosphomevalonate kinase; purified PMK, PK/LDH-coupled NADH absorbance 340 nm; inhibition, % at 10 µM; 65,000 tested, 0.49% active;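 active means top-ranked compounds by inhibition in the single 10 µM screen, taking a fixed number of the strongest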;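 further: 0% = full reaction with DMSO carrier and 100% = background rate without enzyme reaction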
DPM-DC inhibit: blocks S. pneumoniae diphosphomevalonate decarboxylase; purified DPM-DC, PK/LDH coupled NADH fluorescence; calls only at 10 µM; 65,000 tested, 0.49% active; AID 556;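 active means the 320 compounds with the highest percent inhibition in the single-dose primary screen, excluding strongly autofluorescent ones, cut at about 32% in these data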;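 further: kinetic rate of NADH fluorescence loss reporting ADP formed by the decarboxylase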
An asterisk follows results filed as active.

How did CCOC(=O)C1=C(C)NC(SCC(=O)O)=NC1c1ccccc1 (configuration not stated) do in these assays?
Spn MK inh: 11; Autofluor 339: 1.1; A340 absorber: 1; NADH enzymes: 8%; PMK inhibit: 12; DPM-DC inhibit: inactive

What do the screens show for `CCOC(=O)c1sc2nc(N3CCCC3)c3c(c2c1N)CC(C)(C)OC3`?
Spn MK inh: 6; Autofluor 339: 3*; A340 absorber: 1; NADH enzymes: 2%; PMK inhibit: 1

What do the screens show for `Cc1nc2nc(-c3ccco3)nn2c(C)c1Cl`?
Spn MK inh: 13; Autofluor 339: 4*; A340 absorber: 1.1; NADH enzymes: 13%; PMK inhibit: 12

Results for CCc1nn(C(C)C(=O)NCCc2ccc(OC)c(OC)c2)c(=O)c2cc3occc3n12 (configuration not stated) ?
Spn MK inh: 7; Autofluor 339: 1; A340 absorber: 1; NADH enzymes: 11%; PMK inhibit: 26*; DPM-DC inhibit: inactive

What do the screens show for `FC(F)(F)c1nnc2sc(-c3cccs3)nn12`?
Spn MK inh: 0; Autofluor 339: 1.1; A340 absorber: 1; NADH enzymes: 3%; PMK inhibit: 3; DPM-DC inhibit: inactive

Results for COc1ccc(CN2CCN(c3ccccn3)CC2)c(OC)c1 ?
Spn MK inh: 36; Autofluor 339: 1.1; A340 absorber: 1; NADH enzymes: 20%; PMK inhibit: 23; DPM-DC inhibit: inactive

Results for COc1ccc(S(=O)(=O)Nc2cc(C(=O)NCCC(C)C)ccc2N2CCOCC2)cc1 ?
Spn MK inh: 9; Autofluor 339: 1.1; A340 absorber: 0.99; NADH enzymes: 9%; PMK inhibit: 17; DPM-DC inhibit: inactive

What do the screens show for `O=P(C1=C(N2CCOCC2)/C(=C\c2ccccc2)CC1)(N1CCOCC1)N1CCOCC1`?
Spn MK inh: 1; Autofluor 339: 1.2; A340 absorber: 1.1; NADH enzymes: 8%; PMK inhibit: 16; DPM-DC inhibit: inactive

What do the screens show for `Cc1oc2c(C)c3oc(=O)c4c(c3cc2c1C)CCC4`?
Spn MK inh: 5; Autofluor 339: 1.7; A340 absorber: 1.1; NADH enzymes: 4%; PMK inhibit: 6; DPM-DC inhibit: inactive

What do the screens show for `Cc1c(C2N3CC4(C)CN2CC(C)(C3)C4=O)c2ccccc2n1C` (configuration not stated)?
Spn MK inh: 5; Autofluor 339: 1.1; A340 absorber: 1; NADH enzymes: 2%; PMK inhibit: 0; DPM-DC inhibit: inactive

What do the screens show for `Cc1c(NS(=O)(=O)c2ccc3c(c2)c(=O)n(C)c(=O)n3C)c(=O)n(-c2ccccc2)n1C`?
Spn MK inh: 4; Autofluor 339: 1.1; A340 absorber: 1; NADH enzymes: 4%; PMK inhibit: 0; DPM-DC inhibit: inactive

What do the screens show for `CC(C)(C)OC(=O)N1CCCC1C(=O)NCCc1ccccc1` (configuration not stated)?
Spn MK inh: 9; Autofluor 339: 1.2; A340 absorber: 1; NADH enzymes: 4%; PMK inhibit: 3; DPM-DC inhibit: inactive

Results for COc1ccc2c(c1OC)C(=O)N1C(C(=O)O)Cc3c([nH]c4ccccc34)C21 (configuration not stated) ?
Spn MK inh: 1; Autofluor 339: 2.2*; A340 absorber: 1; NADH enzymes: 4%; PMK inhibit: 4; DPM-DC inhibit: inactive

Results for COc1cccc(Nc2cc(C)nc3nc(C)nn23)c1 ?
Spn MK inh: 6; Autofluor 339: 0.98; A340 absorber: 1.1; NADH enzymes: 3%; PMK inhibit: 4; DPM-DC inhibit: inactive

How did Clc1ccccc1OCCCCN1CCCC1 do in these assays?
Spn MK inh: 40*; Autofluor 339: 1.1; A340 absorber: 1; NADH enzymes: 16%; PMK inhibit: 7; DPM-DC inhibit: inactive

Results for CCOC(=O)c1c(NC(=O)c2ccco2)sc(C(=O)N2CCCC2)c1C ?
Spn MK inh: 3; Autofluor 339: 1.2; A340 absorber: 1.1; NADH enzymes: 1%; PMK inhibit: 0; DPM-DC inhibit: inactive

How did COc1ccc2oc(=O)c(C(=O)N3CCN(C45CC6CC(CC(C6)C4)C5)CC3)cc2c1 do in these assays?
Spn MK inh: 0; Autofluor 339: 3.7*; A340 absorber: 1; NADH enzymes: 5%; PMK inhibit: 10

What do the screens show for `Cc1ccc(-n2c(Cc3cccn3C)nnc2SCC(=O)Nc2cc(C)on2)cc1`?
Spn MK inh: 4; Autofluor 339: 1.1; A340 absorber: 1; NADH enzymes: 4%; PMK inhibit: 9; DPM-DC inhibit: inactive

How did COc1ccc(CN2C(=O)c3ccccc3C2C(=O)NC2CCCC2)c(OC)c1 (configuration not stated) do in these assays?
Spn MK inh: 1; Autofluor 339: 1; A340 absorber: 0.96; NADH enzymes: 3%; PMK inhibit: 25*; DPM-DC inhibit: inactive

What do the screens show for `COc1ccc(C2C3=C(CCCC3=O)Nc3nc4ccccc4n32)c(OC)c1OC` (configuration not stated)?
Spn MK inh: 0; Autofluor 339: 5.1*; A340 absorber: 1.1; NADH enzymes: 4%; PMK inhibit: 8

How did O=C(CSc1nc(-c2cccs2)cc(C(F)(F)F)n1)NCc1ccco1 do in these assays?
Spn MK inh: 13; Autofluor 339: 1.1; A340 absorber: 1.1; NADH enzymes: 7%; PMK inhibit: 9; DPM-DC inhibit: inactive

What do the screens show for `O=c1n(CCCN2CCN(c3cccc(Cl)c3)CC2)nc2ccccn12`?
Spn MK inh: 8; Autofluor 339: 2.4*; A340 absorber: 0.98; NADH enzymes: 3%; PMK inhibit: 2

How did COc1ccc(CC(=O)N2CCOCC2)cc1OC do in these assays?
Spn MK inh: 7; Autofluor 339: 1; A340 absorber: 0.99; NADH enzymes: 3%; PMK inhibit: 0; DPM-DC inhibit: inactive

Results for CCN(CC)S(=O)(=O)c1ccc(Nc2nc3ccccc3n3nnnc23)cc1 ?
Spn MK inh: 0; Autofluor 339: 3.6*; A340 absorber: 1.1; NADH enzymes: 7%; PMK inhibit: 7; DPM-DC inhibit: inactive

How did CN1C(=O)c2ccccc2N(C)C1c1cccs1 (configuration not stated) do in these assays?
Spn MK inh: 5; Autofluor 339: 3.9*; A340 absorber: 0.98; NADH enzymes: 6%; PMK inhibit: 7

How did N#Cc1nc(-c2cccs2)oc1N1CCN(Cc2ccccc2)CC1 do in these assays?
Spn MK inh: 4; Autofluor 339: 3.8*; A340 absorber: 1.1; NADH enzymes: 4%; PMK inhibit: 4

How did Nc1ccc(-c2nc3c(Cl)cc(N)cc3[nH]2)cc1 do in these assays?
Spn MK inh: 11; Autofluor 339: 4.9*; A340 absorber: 1.3; NADH enzymes: 15%; PMK inhibit: 18

What do the screens show for `Cc1cc(-c2ccccc2)nc(N2CCC(C(=O)NC(C)C)CC2)n1`?
Spn MK inh: 0; Autofluor 339: 3.3*; A340 absorber: 0.95; NADH enzymes: 30%; PMK inhibit: 14; DPM-DC inhibit: active
